GRIN3A LBD mod: binders of NR3A ligand-binding domain, primary screen, biophysical, differential scanning fluorimetry, uHTS; Glutamate receptor ionotropic, NMDA 3A (GRIN3A) ligand-binding domain; NR3A LBD differential scanning fluorimetry, Tm shift; 0% = protein alone, 100% = glycine-bound protein; Tm shift relative to glycine control, % at 25 µM; actives 2.5% (n = 340,000); AID 1259313, 2017;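 active means melting temperature shift of at least 10% of the positive control shift, at one fixed dose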
pCIP destab: p/CIP-EGFP fusion destabilizers, primary screen, fluorescence, F442A cells | Q05BA5 | 16 h | decrease of EGFP signal, % at 10 µM | actives 0.01% (n = 290,000);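 active means EGFP signal decrease of at least 30% at 10 µM or well 3 SD below plate mean, unless failing retest; inactive means the rest, including hits failing retest or dose response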
beta cell repl: inducers of MIN6 beta-cell proliferation, primary screen, ATP luminescence, uHTS. proliferation, % at 10 µM. MIN6 cells proliferation, ATPlite luminescence, 48 h; cells starved in 0.2% serum; 100% = growth in 10% serum. actives 0.29% (n = 330,000). AID 2380, 2010;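 active means compounds whose signal lies at least 3.5 SD above the mean of all wells on their plate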;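 further: 0% = DMSO-treated cells in low-serum medium and 100% = 10% serum control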
MPTP inh: mitochondrial permeability transition pore inhibitors, primary screen, biochemical, isolated mouse mitochondria, absorbance. Ca2+ swelling absorbance, 30 min. inhibition, % at 10 µM. actives 1.4% (n = 360,000). AID 602449, 2012;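 active means inhibition of 50% or more, scaled per plate between neutral and stimulator controls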;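 further: 0% = DMSO wells given calcium and 100% = 1 mM EGTA wells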
FAS TE block: FAS thioesterase domain inhibitors, primary screen, biochemical, fluorescence intensity, uHTS | inhibition, % at 15 µM | actives 0.67% (n = 360,000) | recombinant FAS-TE, OMFH fluorogenic substrate, fluorescence endpoint | Fatty acid synthase (Homo sapiens), P49327;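 active means compounds whose normalised, plate-corrected inhibition of enzyme fluorescence in the single-dose primary screen is 50% or more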;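 further: 0% = DMSO with enzyme and 100% = substrate without enzyme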
* marks the source's active call; other numbers are inactive results; x = not tested or not shown. In the library only some 4.1% were active in any assay of this set; here they are far more common.

SMILES | GRIN3A LBD mod | pCIP destab | beta cell repl | MPTP inh | FAS TE block
Cc1occc1C(=O)N/N=C/c1c(O)ccc2ccccc12 | 32.1* | 2.2 | -7.1 | 38.3 | 7.1
O=C(NCc1ccco1)c1[nH]c(C(F)(F)F)nc1-c1ccccc1 | x | x | x | -1.7 | -9.2
Cc1ccc(N2CCN(C(=O)C(=O)c3ccc(F)c(F)c3)CC2)cc1 | x | x | x | -0.4 | x
COc1ccc(NC(=S)Nc2ccc3cn[nH]c3c2)cc1 | 9.6 | 5.9 | 2.9 | 1.2 | -26.2
COC(=O)Nc1ccc(S(=O)(=O)N2CCC(C)CC2)cc1 | 12.7* | -7.8 | -2.4 | -1.7 | 5.7
O=C(N/N=C/c1cn(-c2ccccc2)nc1-c1cc2ccccc2o1)c1c[nH]c2ccccc12 | 19.6* | -19.9 | -4.0 | 0.2 | 15.1
CC(=O)c1sc(N/N=C\c2ccc(Br)cc2)nc1C | 15.5* | -15.5 | -3.2 | 13.1 | 19.6
O=C(OCc1ccc(Cl)cc1Cl)c1cccnc1Cl | 12.4* | 4.6 | 2.9 | 0.4 | 25.3
CCOC(=O)/C=C/c1cccc(C)c1O | x | x | x | -0.2 | x
Cc1ccc(Nc2ccc(C(=O)NCCc3ccccc3)cn2)cc1 | 24.1* | 11.9 | -1.7 | 1.8 | 2.3
O=S(=O)(c1cc(C(F)(F)F)ccc1Cl)N1CCCCCC1 | -0.8 | -15.7 | -2.9 | 0.5 | 23.7
CCN(CC)c1ccc(C=C2C(=O)OC(c3ccccc3)OC2=O)cc1 (stereo unspecified) | 31.6* | -11.4 | -1.1 | -2.6 | -4.8
CCn1c(=Nc2ccc(N3CCOCC3)cc2)ccc2ccccc21 | 13.6* | -6.7 | -1.8 | -1.4 | -3.1
C=CCN(CC=C)CC(O)Cn1c2ccccc2c2ccccc21 (stereo unspecified) | -1.3 | 6.7 | -1.6 | 1.6 | 3.5
O=C1NC[C@H](CCCCN2C[C@H](Cc3ccccc3)N(CCc3ccc(O)cc3)C(=O)C2=O)N(CCc2ccc(O)cc2)C1=O | x | x | x | 0.3 | -4.6
COc1cccc(NC(=O)NCCc2ccc(Cl)cc2)c1 | 1.7 | 8.7 | -0.7 | 0.0 | 2.2
O=C(CSc1nc2ccccc2c(=O)n1-c1ccc(F)cc1)Nc1ccc(C(=O)O)cc1 | -0.5 | -13.1 | 0.2 | -1.2 | -3.4
CN(C(=O)COC(=O)c1ccc(Cl)c(S(=O)(=O)NCc2ccccc2)c1)C1CCS(=O)(=O)C1 (stereo unspecified) | -0.9 | x | x | -1.1 | -8.2
Cc1cc(C)c(O)c(-c2cc(C(=O)NCCc3ccc(S(N)(=O)=O)cc3)[nH]n2)c1 | -5.1 | -3.9 | -1.1 | 2.0 | 5.6
O=C(Nc1ccc2oc(=O)ccc2c1)c1cc2ccccc2o1 | 9.2 | -8.8 | -1.5 | 8.4 | 0.3
COc1ccc(C(=O)Nc2ccc(-c3ccc(NC(=O)c4ccc(OC)cc4)c(OC)c3)cc2OC)cc1 | 27.5* | 4.2 | 0.0 | 1.8 | 9.6
Cc1ccc2c(c1)[C@H]1[C@H](CO2)[C@H](c2ccccc2)[C@]2(C)C(=O)N(Cc3ccc(F)cc3)CC(=O)N12 | -1.6 | x | -5.8 | 0.3 | 23.7
Nc1ncnc2c1ccn2[C@H]1CN(Cc2ccc3c(c2)OCO3)C[C@@H](COC(=O)c2ccccc2)O1 | x | x | x | 0.7 | 1.1
O=C(NCCc1nc2ccc(Cl)cc2[nH]1)C1CCC(=O)N(Cc2cccc(F)c2)C1 (stereo unspecified) | -4.3 | -20.5 | -0.8 | 0.2 | -1.9
C(=N\Nc1nc2ccccc2s1)/c1cccs1 | -2.0 | -4.7 | -3.7 | 2.9 | 18.9
SMILES | GRIN3A LBD mod | pCIP destab | beta cell repl | MPTP inh | FAS TE block
CCC(=O)Nc1nnc(SCC(=O)c2ccc3c(c2)Cc2ccccc2-3)s1 | 11.3* | -8.4 | -2.0 | 4.5 | -2.8
CCCCn1nnnc1C(c1ccccc1)N1CCN(c2cccc(C)c2C)CC1 (stereo unspecified) | x | x | x | 2.8 | 17.5
CCN(CC)C1=N/C(=C\c2ccc(OC)cc2)C(=O)N1c1ccccc1 | 11.6* | -10.5 | 0.0 | 1.3 | 20.3
CC(C)c1cc(C(C)C)n2nc(N)nc2n1 | 10.3* | -6.4 | -0.6 | 0.6 | -5.7
COc1cc(/C=N/c2oc(-c3ccccc3)cc2C#N)ccc1O | 33.0* | 0.5 | -2.0 | -0.1 | 1.8
CC(=O)c1ccc(OCc2nnn(CC(=O)NS(=O)(=O)c3ccc(C)cc3)c2-c2ccccc2)cc1 | x | x | x | -0.4 | -2.9
Cc1ccnc(NC(c2ccccc2)c2ccc3cccnc3c2O)c1 (stereo unspecified) | 147.9* | x | x | 1.8 | -10.9
COc1ccc(NC(=O)CSc2ccc(-c3cccnc3)nn2)c(OC)c1 | 0.8 | -27.2 | 2.7 | -0.8 | -4.4
COc1ccccc1/C=N/NC(=O)CSc1cc(C)nc2ccccc12 | 0.1 | -4.0 | -0.7 | -1.0 | 1.3
COCCNC(=O)C1(C)CCCN(C(=O)c2ccc3snnc3c2)C1 (stereo unspecified) | x | x | x | -0.9 | -5.1
O=C(Nc1cccnc1)c1ccc(N2CCOCC2)c([N+](=O)[O-])c1 | 0.5 | -0.7 | -1.9 | -0.2 | -2.5
COc1ccccc1CCc1nnc(CCC(=O)N(C)Cc2cccc3cnccc23)o1 | 0.1 | -2.7 | -3.5 | 3.2 | -8.1
O=C(Nc1ccc(S(=O)(=O)N2CCCC2)cc1)Nc1ccc(F)cc1F | 36.9* | 4.8 | -0.6 | 30.7 | 4.2
O=S(=O)(Nc1ccc(S(=O)(=O)N2CCOCC2)cc1)c1ccccc1 | 10.3* | -1.0 | 2.0 | -0.3 | -5.6
COc1ccc(-n2ncc3c(NCC(C)C)ncnc32)cc1 | 16.8* | 7.3 | -3.1 | -0.3 | 5.4
CCOc1c(C#N)c(C#N)c2nc(C)cc(C)n12 | 13.6* | 3.4 | -1.8 | -0.8 | 1.7
CCc1nc2c(OCc3cc(Cl)cc(Cl)c3)cccn2c1N(C=O)Cc1ccccc1 | x | x | x | 0.3 | 26.0
CC(=O)Nc1cccc(/C(C)=N/Nc2nc3ccccc3s2)c1 | 30.6* | -7.2 | -1.1 | -1.3 | 9.2
CSc1ccc(/C=N/NC(=O)c2cccs2)cc1 | 13.2* | 2.4 | -0.5 | 2.2 | -0.9
CCOc1ccc(C2Nc3ccc4ccccc4c3-c3c2c(=O)oc2ccccc32)cc1 (stereo unspecified) | 14.1* | -4.7 | -4.4 | 10.8 | 5.1
Cc1ccc2cc(C(c3nnnn3C(C)(C)C)N3CCCCCC3)c(=O)[nH]c2c1 (stereo unspecified) | 11.0* | -5.3 | 0.2 | -2.0 | -5.2
COc1ccc(NS(=O)(=O)c2ccc(N3CCOCC3)c(NC(=O)c3cccc(F)c3)c2)cc1 | -12.0 | -16.7 | -1.4 | 17.8 | 32.8
O=C1NC[C@H](CCCCN2C[C@H](Cc3ccc(O)cc3)N(CCC3CCCCC3)C(=O)C2=O)N(CCC2CCCCC2)C1=O | x | x | x | -5.4 | 33.8
CCCCN1CC(COCc2ccccc2)Oc2cccc(Oc3ccc(F)cc3)c2S1(=O)=O (stereo unspecified) | 12.7* | x | x | -0.7 | 24.5
CC(=O)NCCNc1nc2cc(-c3cccc(Cl)c3)sc2c(=O)n1C | x | x | x | 0.8 | -4.6
Cc1cccc(C(=O)OCC(=O)N(C)CC(=O)Nc2ccc(Cl)c(C(F)(F)F)c2)c1 | 11.9* | x | -6.0 | 1.2 | 29.4

Source: PubChem BioAssay
